Experimental data taken from PMC5540273 (PLoS ONE, 2017).

Key:
Settings in all cases: concentration: 1 μM, replicates: in singlicate; n = 1
TIE1 = system: TIE1
TIE2 = system: T1, TIE2
T1 construct: gene TEK

TLK1 = system: TLK1
TLK2 = system: TLK2
TNIK = system: TNIK
TNK1 = system: TNK1
TNK2 = system: TNK2
TNNI3K = system: TNNI3K
TRKA = system: T2, TRKA
T2 construct: gene NTRK1

TRKB = system: TRKB
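Further: KINOMEscan kinase panel screen.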

SMILES | %Inh (TIE1) | %Inh (TIE2) | %Inh (TLK1) | %Inh (TLK2) | %Inh (TNIK) | %Inh (TNK1) | %Inh (TNK2) | %Inh (TNNI3K) | %Inh (TRKA) | %Inh (TRKB)
Cl.Cn1ccc(-c2cccc(Nc3ccnc4cc(-c5nccs5)ccc34)c2)n1 [GW525701] | 0% | 0% | 13% | 3% | 50% | 0% | 33% | 0% | 0% | 60%
Nc1nc(-c2ccc3c(N)n[nH]c3c2)cc(N2CCC[C@@H](C(=O)Nc3ccccc3)C2)n1.O=C(O)C(F)(F)F.O=C(O)C(F)(F)F [GSK2288359] | 0% | 0% | 15% | 10% | 0% | 0% | 1% | 5% | 0% | 0%
Cl.c1ccc(Cn2ncc3cc(Nc4ncnc5ccccc45)ccc32)cc1 [GW273749] | 0% | 0% | 15% | 0% | 0% | 0% | 12% | 0% | 0% | 0%
Fc1cccc(COc2ccc(Nc3ncnc4cc[nH]c34)cc2Cl)c1 | 0% | 5% | 25% | 12% | 11% | 0% | 27% | 5% | 2% | 17%
CC(C)(C)c1ccc(-n2cnc3c(N)ncnc32)cc1 [SKF-97263] | 14% | 0% | 0% | 0% | 0% | 5% | 10% | 12% | 18% | 0%
Nc1nccc2scc(-c3ccc4c(c3)CCN4C(=O)Cc3cc(F)ccc3F)c12 [GSK2587663] | 54% | 1% | 4% | 0% | 0% | 0% | 23% | 4% | 0% | 42%
FC(F)(F)c1ccc(-c2nn3ncccc3c2-c2ccnc(Nc3cccc(C(F)(F)F)c3)n2)cc1 [GW828205] | 0% | 52% | 0% | 8% | 0% | 0% | 0% | 0% | 0% | 0%
Cl.Fc1ccccc1COc1ccc(Nc2ncnc3ccc(-c4nnc(C(F)(F)F)o4)cc23)cc1Cl [GW424170] | 0% | 0% | 4% | 0% | 0% | 0% | 0% | 0% | 3% | 6%
CN1CCC(n2cnc(-c3ccc(F)cc3)c2-c2ccnc(NC3CCNCC3)n2)CC1 [SB-229482] | 0% | 0% | 11% | 0% | 1% | 16% | 0% | 0% | 17% | 26%
COC(=O)c1cccc(NC(=O)NCCNc2ccnc(Nc3ccc(F)cc3)n2)c1 [GSK1379883] | 0% | 0% | 1% | 0% | 0% | 0% | 14% | 0% | 19% | 0%
C[C@H]1CC[C@@H](C(=O)Nc2ccccc2)CN1c1cc(-c2ccc3c(N)n[nH]c3c2)nc(N)n1 [GSK2283293] | 26% | 0% | 4% | 0% | 0% | 0% | 17% | 0% | 0% | 0%
CS(=O)(=O)CCNCc1ccc(-c2ccc3ncnc(Nc4ccc(OCc5ccccc5)c(Cl)c4)c3c2)o1.Cl [GW574783] | 34% | 2% | 0% | 0% | 0% | 0% | 9% | 0% | 17% | 0%
Nc1nc(-c2cccnc2)c(-c2ccnc3ccccc23)s1 [GW684083] | 6% | 0% | 0% | 0% | 81% | 0% | 18% | 0% | 59% | 39%
CC(=O)Nc1n[nH]c2ncc(-c3ccccc3)cc12 [SB-548492] | 0% | 21% | 6% | 0% | 12% | 0% | 0% | 0% | 90.1% | 25%
Fc1cccc(COc2ccc(Nc3ncnc4nn5ccccc5c34)cc2Cl)c1 [GW689066] | 0% | 0% | 0% | 0% | 0% | 0% | 10% | 0% | 0% | 22%
FC(F)(F)c1ccc(-c2cc(-c3c[nH]nc3-c3ccccn3)ccn2)cc1 [GW599550] | 4% | 0% | 11% | 11% | 78% | 0% | 16% | 0% | 0% | 0%
Cc1ccc(C)c(NC(=O)NCCNc2ccnc(Nc3ccc(F)cc3)n2)c1 [GSK1379878] | 0% | 0% | 1% | 0% | 0% | 0% | 9% | 0% | 10% | 0%
CCCc1ccc(S(=O)(=O)NC2CCN(c3ccnc(Nc4ccc(OC)cc4)n3)C2)cc1 (stereo not drawn) [GSK1379737] | 34% | 0% | 0% | 0% | 0% | 0% | 11% | 6% | 0% | 23%
COc1ccc(Nc2nccc(N3CCC(NC(=O)c4cccc(NC(C)=O)c4)C3)n2)cc1 (stereo not drawn) [GSK1379732] | 0% | 0% | 0% | 0% | 0% | 0% | 7% | 7% | 37% | 40%
Fc1cccc(COc2ccc(Nc3ncnc4sc(-c5ccc[nH]5)cc34)cc2Cl)c1 [GW707818] | 0% | 16% | 25% | 11% | 0% | 0% | 13% | 13% | 22% | 0%
Cl.O=S(=O)(c1cccc(F)c1)c1ccc(Nc2ncnc3cc(Br)sc23)cc1Cl [GSK306886] | 0% | 0% | 19% | 2% | 0% | 0% | 21% | 23% | 0% | 0%
